The record followed here is the supplement of paper PMC6411743.

± gives the standard deviation of the averaged measurements. About 5,400 targets were measured; listed, in parts, are those with the largest changes and a random draw of the rest.

Compound in this assay: Nc1nc2c(ncn2[C@@H]2O[C@H](COP(=O)(O)OP(=O)(O)OP(=O)(O)O)[C@@H](O)[C@H]2O)c(=O)[nH]1 [guanosine triphosphate]
The assay is described as follows: NP40-soluble protein abundance relative to vehicle (solubility fold change) (ratio); higher = more soluble protein in presence of GTP. Summed up: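 Values are fold changes against the detergent-processed vehicle, based on vsn-normalised intensities. Jurkat crude lysate was treated at eight concentrations from 0.1 to 10 mM (10 min at room temperature, then 3 min at 37 °C), solubilised with 0.8% NP40 and benzonase, ultracentrifuged and analysed by TMT-labelled LC-MS/MS over three independent experiments.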

UniProt Q8TDZ2, sequence (Q8TDZ2 whole entry): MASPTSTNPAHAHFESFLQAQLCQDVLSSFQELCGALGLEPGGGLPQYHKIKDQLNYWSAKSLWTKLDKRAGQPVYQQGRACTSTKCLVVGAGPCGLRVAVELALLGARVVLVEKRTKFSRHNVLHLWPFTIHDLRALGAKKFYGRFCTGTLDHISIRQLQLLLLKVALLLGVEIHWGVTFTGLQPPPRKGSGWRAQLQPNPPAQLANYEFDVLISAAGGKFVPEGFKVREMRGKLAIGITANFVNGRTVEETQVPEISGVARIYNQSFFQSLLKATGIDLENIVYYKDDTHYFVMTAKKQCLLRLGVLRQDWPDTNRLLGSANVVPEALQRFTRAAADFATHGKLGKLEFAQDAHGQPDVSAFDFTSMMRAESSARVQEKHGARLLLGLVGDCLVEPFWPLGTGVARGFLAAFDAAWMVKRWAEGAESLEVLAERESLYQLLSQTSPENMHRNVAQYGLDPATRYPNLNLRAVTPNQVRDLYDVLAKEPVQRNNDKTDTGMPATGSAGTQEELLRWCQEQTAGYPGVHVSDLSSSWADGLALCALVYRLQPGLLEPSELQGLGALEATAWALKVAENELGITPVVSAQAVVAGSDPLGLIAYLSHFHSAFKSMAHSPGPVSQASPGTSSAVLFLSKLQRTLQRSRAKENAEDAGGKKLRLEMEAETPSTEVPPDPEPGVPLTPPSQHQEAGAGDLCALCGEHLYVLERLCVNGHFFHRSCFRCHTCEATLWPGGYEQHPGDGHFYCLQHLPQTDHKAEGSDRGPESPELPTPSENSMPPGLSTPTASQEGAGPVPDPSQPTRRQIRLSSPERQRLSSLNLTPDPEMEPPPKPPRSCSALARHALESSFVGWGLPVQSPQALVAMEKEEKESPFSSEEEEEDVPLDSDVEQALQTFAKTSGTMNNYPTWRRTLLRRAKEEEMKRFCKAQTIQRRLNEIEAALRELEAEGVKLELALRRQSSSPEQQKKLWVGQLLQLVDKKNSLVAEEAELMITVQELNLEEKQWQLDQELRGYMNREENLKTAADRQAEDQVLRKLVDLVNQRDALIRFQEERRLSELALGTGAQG
UniProt Q02880, sequence (Q02880 whole entry): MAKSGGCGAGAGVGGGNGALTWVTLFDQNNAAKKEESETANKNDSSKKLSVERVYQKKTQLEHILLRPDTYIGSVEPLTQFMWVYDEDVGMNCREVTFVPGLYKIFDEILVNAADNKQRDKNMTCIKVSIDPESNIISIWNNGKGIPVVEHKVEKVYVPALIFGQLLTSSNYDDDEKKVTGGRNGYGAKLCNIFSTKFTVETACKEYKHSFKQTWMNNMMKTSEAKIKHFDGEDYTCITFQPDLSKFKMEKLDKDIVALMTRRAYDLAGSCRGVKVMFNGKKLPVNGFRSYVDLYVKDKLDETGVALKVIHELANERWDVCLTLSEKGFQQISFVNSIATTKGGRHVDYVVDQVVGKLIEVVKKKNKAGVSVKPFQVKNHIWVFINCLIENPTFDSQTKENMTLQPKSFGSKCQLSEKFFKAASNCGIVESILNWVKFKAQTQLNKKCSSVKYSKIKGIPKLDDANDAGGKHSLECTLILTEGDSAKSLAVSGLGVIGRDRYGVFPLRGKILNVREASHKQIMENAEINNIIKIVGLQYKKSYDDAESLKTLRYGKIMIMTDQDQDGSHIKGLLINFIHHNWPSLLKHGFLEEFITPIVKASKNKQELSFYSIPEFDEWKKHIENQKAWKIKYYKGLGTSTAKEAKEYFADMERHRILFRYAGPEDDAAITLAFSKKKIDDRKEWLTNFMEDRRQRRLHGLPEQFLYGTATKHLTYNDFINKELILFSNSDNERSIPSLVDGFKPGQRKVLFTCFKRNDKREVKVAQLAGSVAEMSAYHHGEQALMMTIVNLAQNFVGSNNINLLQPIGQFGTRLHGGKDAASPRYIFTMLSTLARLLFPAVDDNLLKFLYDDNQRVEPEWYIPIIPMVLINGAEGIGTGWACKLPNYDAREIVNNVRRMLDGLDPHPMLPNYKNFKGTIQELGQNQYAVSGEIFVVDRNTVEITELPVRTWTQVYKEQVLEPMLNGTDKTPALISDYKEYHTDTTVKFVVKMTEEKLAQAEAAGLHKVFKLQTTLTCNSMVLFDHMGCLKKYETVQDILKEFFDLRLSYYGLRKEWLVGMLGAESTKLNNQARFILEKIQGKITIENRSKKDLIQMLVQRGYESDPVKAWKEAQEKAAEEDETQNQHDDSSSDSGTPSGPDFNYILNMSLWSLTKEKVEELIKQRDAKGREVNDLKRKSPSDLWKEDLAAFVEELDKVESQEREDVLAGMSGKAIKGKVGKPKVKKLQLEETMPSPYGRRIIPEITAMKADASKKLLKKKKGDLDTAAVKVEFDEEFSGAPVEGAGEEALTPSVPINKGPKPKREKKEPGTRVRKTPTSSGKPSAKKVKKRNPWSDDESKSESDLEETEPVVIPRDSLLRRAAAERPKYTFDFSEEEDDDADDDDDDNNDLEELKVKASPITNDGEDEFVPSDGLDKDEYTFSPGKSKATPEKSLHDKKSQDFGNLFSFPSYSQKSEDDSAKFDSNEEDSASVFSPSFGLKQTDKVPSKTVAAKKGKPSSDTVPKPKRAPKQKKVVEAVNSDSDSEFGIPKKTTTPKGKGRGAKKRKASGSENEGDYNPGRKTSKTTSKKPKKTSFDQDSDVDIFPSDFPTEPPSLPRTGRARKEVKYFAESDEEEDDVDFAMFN
UniProt Q8NC56, sequence (Q8NC56 whole entry): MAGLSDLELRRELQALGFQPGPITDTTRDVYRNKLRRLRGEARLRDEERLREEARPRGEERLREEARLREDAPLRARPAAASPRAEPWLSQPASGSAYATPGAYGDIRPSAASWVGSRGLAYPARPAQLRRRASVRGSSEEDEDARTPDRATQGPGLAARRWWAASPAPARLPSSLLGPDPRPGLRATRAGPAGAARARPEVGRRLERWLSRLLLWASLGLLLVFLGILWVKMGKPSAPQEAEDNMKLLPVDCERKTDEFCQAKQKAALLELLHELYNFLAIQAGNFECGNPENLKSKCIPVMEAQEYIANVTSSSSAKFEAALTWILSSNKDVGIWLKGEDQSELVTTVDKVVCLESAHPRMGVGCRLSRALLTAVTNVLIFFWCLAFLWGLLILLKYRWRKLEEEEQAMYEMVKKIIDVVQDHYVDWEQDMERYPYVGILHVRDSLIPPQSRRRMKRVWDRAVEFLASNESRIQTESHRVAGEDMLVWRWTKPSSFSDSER
UniProt Q7Z2T5, sequence (Q7Z2T5 whole entry): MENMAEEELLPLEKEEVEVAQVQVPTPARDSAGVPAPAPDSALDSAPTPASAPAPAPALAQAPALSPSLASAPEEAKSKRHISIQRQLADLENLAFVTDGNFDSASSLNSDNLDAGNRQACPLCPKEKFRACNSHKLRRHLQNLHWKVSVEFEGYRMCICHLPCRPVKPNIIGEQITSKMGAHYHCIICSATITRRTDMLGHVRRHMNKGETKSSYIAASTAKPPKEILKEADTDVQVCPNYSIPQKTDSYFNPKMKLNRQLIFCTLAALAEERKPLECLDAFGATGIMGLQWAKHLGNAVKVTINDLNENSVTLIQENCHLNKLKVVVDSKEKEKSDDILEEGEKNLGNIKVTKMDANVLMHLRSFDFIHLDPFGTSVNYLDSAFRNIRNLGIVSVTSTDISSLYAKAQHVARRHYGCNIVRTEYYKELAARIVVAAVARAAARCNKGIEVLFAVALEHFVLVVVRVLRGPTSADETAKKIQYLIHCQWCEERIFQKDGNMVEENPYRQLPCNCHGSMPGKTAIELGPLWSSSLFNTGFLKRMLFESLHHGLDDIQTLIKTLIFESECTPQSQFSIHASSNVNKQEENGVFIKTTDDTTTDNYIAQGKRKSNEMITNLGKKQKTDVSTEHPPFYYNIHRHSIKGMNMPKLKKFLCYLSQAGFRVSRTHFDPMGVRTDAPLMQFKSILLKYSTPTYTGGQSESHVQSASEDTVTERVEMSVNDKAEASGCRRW

As to UniProt Q7Z2T5, the NP40-soluble protein abundance (concentration: 0.1mM) turned out to be 1.05 ± 0.05; the NP40-soluble protein abundance (concentration: 0.5mM) turned out to be 1.09 ± 0.014; the NP40-soluble protein abundance (concentration: 1mM) was 1.08 ± 0.035; the NP40-soluble protein abundance (concentration: 2mM) is 1.21 ± 0.059; the NP40-soluble protein abundance (concentration: 4mM) worked out at 1.32 ± 0.072; the NP40-soluble protein abundance (concentration: 6mM) was 1.42 ± 0.08. Further, the NP40-soluble protein abundance (concentration: 8mM) is 1.44 ± 0.059 and the NP40-soluble protein abundance (concentration: 10mM) worked out at 1.57 ± 0.024.
For UniProt Q02880|Q02880-2, the NP40-soluble protein abundance reads like this: (concentration: 0.1mM) 1.08 ± 0.06; (concentration: 0.5mM) 1.09 ± 0.065; (concentration: 1mM) 1.21 ± 0.06; (concentration: 2mM) 1.37 ± 0.11; (concentration: 4mM) 1.68 ± 0.17; (concentration: 6mM) 1.85 ± 0.27. For the same target, the NP40-soluble protein abundance (concentration: 8mM) was determined as 1.99 ± 0.26 and the NP40-soluble protein abundance (concentration: 10mM) was 2.08 ± 0.34.
Regarding LEMD2 (UniProt Q8NC56), the NP40-soluble protein abundance reads like this: (concentration: 0.1mM) 1.09 ± 0.04; (concentration: 0.5mM) 1.22 ± 0.11; (concentration: 1mM) 1.32 ± 0.076; (concentration: 2mM) 1.34 ± 0.15; (concentration: 4mM) 1.34 ± 0.088; (concentration: 6mM) 1.42 ± 0.11. Besides, the NP40-soluble protein abundance was 1.48 ± 0.14 (concentration: 8mM) and 1.49 ± 0.21 (concentration: 10mM).
Regarding UniProt Q8TDZ2|Q8TDZ2-4, the NP40-soluble protein abundance runs as follows: (concentration: 0.1mM) 1.01 ± 0.056; (concentration: 0.5mM) 0.965 ± 0.069; (concentration: 1mM) 0.946 ± 0.021; (concentration: 2mM) 0.9475 ± 0.0091; (concentration: 4mM) 0.9237 ± 0.0088; (concentration: 6mM) 0.899 ± 0.019. Moreover, the NP40-soluble protein abundance (concentration: 8mM) turned out to be 0.921 ± 0.016 and the NP40-soluble protein abundance (concentration: 10mM) was 0.879 ± 0.058.
